# Compound activity from PubChem.
# Tg IFNy HTS: inhibitors of Toxoplasma gondii growth with IFN-gamma. Toxoplasma gondii growth in IFN-gamma-treated host cells; active compounds read low. activity change, negative = inhibition, % (test concentration not listed). hit rate 3.8% among 69,000. AID 1259416; in the data active means activity change below about -70%, passing the limit was not always enough;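 further: host cells are HeLa cells infected with Toxoplasma gondii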
# * hit, by the source's call; ! = a repeat was not active. The entries come from a sample that favours hits as a whole.
SMILES,Tg IFNy HTS
CCNc1ccnc(N2CCN(Cc3ccc4c(c3)OCO4)CC2)n1,-13
COc1ccc(S(=O)(=O)Nc2ccc3c(c2)C(=O)N([C@H](C)CO)C[C@@H](C)[C@H](CN(C)Cc2ccc(C(F)(F)F)cc2)OCCCC[C@H](C)O3)cc1,-101*
O=C(CCN1Cc2ccccc2C1=O)Nc1cnn(Cc2ccc(F)cc2)c1,-15
CC(=O)N1[C@H](CO)[C@@H](c2ccc(-c3ccccc3F)cc2)C12CN(CC1CCOCC1)C2,1
CS(=O)(=O)N1CCN2CC(C(=O)O)CN(Cc3ccco3)CC2C1 (configuration not stated),-1
C=C(C)COc1ccccc1C(=O)N(Cc1c(C)nn(C)c1C)C1CC1,-55
C[C@H](CO)N1C[C@H](C)[C@@H](CN(C)C(=O)Nc2ccc(F)cc2)Oc2ccc(NC(=O)c3ccncc3)cc2CC1=O,26
Cc1oc(-c2ccc(C(=O)NCc3cccc(F)c3)cc2)nc1CN1CCN(c2ccccc2)CC1,14
Clc1ccccc1Cn1nnc2c(Sc3nc4ccccc4s3)ncnc21,73
C[C@H](CO)N1C[C@H](C)[C@@H](CN(C)Cc2ccc(F)cc2)Oc2cc(C#CC(C)(C)O)ccc2S1(=O)=O,-95*
CCOc1ccc(-c2cnc[nH]2)cc1OCC,-47
COc1ccc(C(=O)Nc2ccc(-c3nc(-c4cc(C)ccc4C)co3)cc2)cc1OC,7
C=CCC1C=CCC(CC=C)N1C(=O)CCC(=O)O (configuration not stated),-23
COc1ccccc1-c1ccc2c(c1)[C@H]1[C@H](CCN1C(=O)C1CCC1)[C@H](CO)N2,-71*
Cc1cc(C)cc(S(=O)(=O)N2CCC3(CC2)NCCN=C3NCc2ccc(C(F)(F)F)cc2)c1,-52
Cc1oc(C2CCN(C(=O)Cc3ccccc3F)CC2)nc1C(=O)N1CCCC1,-42
Oc1c(Cl)cc(Cl)c2cccnc12,-83*
Cc1ccc(Cl)cc1NC(=O)N1CCN(Cc2nc(-c3cccc(Cl)c3)oc2C)CC1,-3
Cc1oc(C2CCN(S(=O)(=O)c3cccc(F)c3)CC2)nc1C(=O)N1CCCC1,13
Cc1ccc2c(C(=O)N3CCC(=O)NCC3C)cc(C)nc2c1 (configuration not stated),63
COc1ccc(NC(=O)Nc2ccc(-c3nc(-c4ccccc4)co3)cc2)cc1,-23
CC(=O)[C@H]1CCC2C3CC=C4C[C@@H](OC(=O)CCC(=O)O)CC[C@]4(C)C3CC[C@@]21C (some centres not stated),-1
CCOc1ccc(-c2nc(CN(c3ccccc3)S(=O)(=O)c3cccs3)c(C)o2)cc1,-13
CN(C[C@H]1[C@H](c2ccccc2)[C@@H](CO)N1Cc1ccccn1)S(C)(=O)=O,1
COc1ccc(/C=C/CNc2n[nH]c3nc(C)cc(C)c23)cc1,-9
SMILES,Tg IFNy HTS
Cn1ccnc1-c1ccc(N2CCN(C/C=C/c3ccccc3)CC2)nn1,13
Cc1ccc(S(=O)(=O)N2CCC3(CC(C(=O)NCC(C)C)=NO3)C2)cc1 (configuration not stated),0
C[C@H]1[C@H](OC(=O)CCC(=O)O)O[C@@H]2O[C@@]3(C)CC[C@H]4[C@H](C)CC[C@@H]1[C@@]24OO3,-80*
COCCN1C(=O)CCC12CCC(NC(=O)Cc1ccccc1)CC2 (configuration not stated),3
COCC(=O)Nc1ccc2c(c1)C(=O)N(C)C[C@@H](OC)[C@H](C)CN(CCc1ccccc1)[C@@H](C)CO2,397
CCOc1ccc(NC(=O)Cn2c(=O)cc(-c3nc(C)no3)c3ccccc32)cc1,21
Cc1ccc2nc(C(=O)NCCSc3nccn3C)cn2c1,61
CNC(=O)c1sc2ccccc2c1CC1CCCN1C(=O)CCc1nc(C(C)C)no1 (configuration not stated),-9
CCN1CCC2(CC1)OC(=O)C(C)=C2C(=O)Nc1ccc2c(c1)OCO2,124
Cc1ccc(C2(O)CCN(c3noc(-c4ccccc4)n3)CC2)nc1,132
Cc1cc(C)n(Cc2nc(-c3ccc(NC(=O)c4ccc(F)cc4Cl)cc3)oc2C)n1,66
O=C(Nc1ccc(Cl)cc1)c1cnc(NC2CCCCC2)cc1C(F)(F)F,-110*
Cc1oc(-c2ccc(Cl)cc2)nc1Cn1nnc(C(=O)Nc2ccc(F)c(F)c2)c1C,-6
Cc1oc(-c2ccc(NC(=O)c3cccc(N(C)C)c3)cc2)nc1Cn1cccn1,-86*
O=C(Nc1ccc(OC(F)(F)F)cc1)c1c(O)c2ccccc2[nH]c1=O,10
Cc1ccc(CN2CCC3(CC(NS(=O)(=O)C4CC4)C3)C2)cc1 (configuration not stated),-22
CCCNC(=O)c1cc(-c2cnc(NCc3ccccc3)nc2)cn1C,-82*
COc1ccc(Cl)cc1C(=O)Nc1ccc(-c2nc(Cn3cc(C)cn3)c(C)o2)cc1,29
CCN(C[C@H]1N[C@H](CO)[C@H]1c1ccccc1)C(=O)c1ccncc1,-14
COc1cc(C[C@H]2C(=O)OC[C@@H]2Cc2ccc(OC)c(OC)c2)ccc1O,-27
Cc1nocc1C(=O)NC1CC2(CCN(C)CC2)Oc2ccccc21 (configuration not stated),2
COc1ccc2[nH]nc(C(=O)N3C[C@H]4CC=C(C)C[C@H]4C3)c2c1,-42
COc1ccc(-c2cc3c(C)nc(N)nc3n(C3CCC(OCCO)CC3)c2=O)cn1 (configuration not stated),-83*
COc1ccc(-c2nc3c(s2)CN(S(=O)(=O)c2ccc(C)c(C)c2)CC3)cc1,-103*
O=C(c1cnccn1)N1CCC2(CCC(=O)N2Cc2cccnc2)CC1,-8
SMILES,Tg IFNy HTS
CCn1cc(CN2CCN(C(=O)c3cc4c(F)cccc4[nH]3)CC2)c(C)n1,-108*
Cc1ccc(-c2nc(Cn3nnc(C(=O)Nc4ccc(C)cc4C)c3C)c(C)o2)cc1,69
CN(CCOc1ccc(CC(Nc2ccccc2C(=O)c2ccccc2)C(=O)O)cc1)c1ccccn1 (configuration not stated),7
C=C1SC(Nc2c(C)cccc2C)=NC12CCCCC2,-81*
FC(F)(F)c1cccc(OCc2ccc(-c3ncns3)cc2)c1,-25
Nc1cnc(-c2cc3ccccc3o2)cn1,185
CCOC(=O)C1CCN(C(=O)C2=C(C)C(=O)OC23CCN(S(C)(=O)=O)CC3)CC1,-1
CCOc1ccc(NC(=O)c2nc(Nc3ccccc3)c3ccccc3n2)cc1,-38
O=C(c1csc(-c2ccc(N3CCCC3)nc2)n1)N1CCC2(CC1)OCCO2,41
Cc1c(C(=O)NCCCN2CCCCC2)oc2ccc3c(c12)C(O)CC1(CCCCC1)O3 (configuration not stated),-67
O=C(Cn1c(=O)cc(C(=O)N2CCOCC2)c2ccccc21)Nc1ccc2c(c1)OCO2,4
Cc1ccccc1-c1ncc(CN(C)Cc2cccc3ncccc23)cn1,-89*
CCCCN(C)Cc1ccc(C(=O)Nc2c(C)noc2C)cc1,-4
CN(C)C(=O)c1cccc(-c2ccc(C3[C@@H]4CN(Cc5ccccc5F)C[C@H]3N4)cc2)c1 (some centres not stated),-6
O=C(Cn1ncc2c(N3CCN(c4ccccc4)CC3)ncnc21)Nc1cccc(Cl)c1,31
COc1ccc(NC(=O)Cn2ncc3c(N4CCC(C)CC4)ncnc32)cc1OC,52
